Drawing on PubChem BioAssay AID488969 (Vanderbilt High Throughput Screening Facility, 2010), this text covers z-score for 114 compounds.

Molecules are shown by their SMILES. The full ranking holds about 110,000 compounds; the median of “z-score” is about -0.1, and the highest 2% start at about 2. What follows is part of a selection rich in the highest values, with near analogues and random picks from the rest. Activity calls are given as the source filed them.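 Rule for the calls: active = z-score in the third read window above 3 or below -3; inactive = the rest.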

Metabotropic glutamate receptor 8 (Rattus norvegicus), sequence (P70579 whole entry, looked up): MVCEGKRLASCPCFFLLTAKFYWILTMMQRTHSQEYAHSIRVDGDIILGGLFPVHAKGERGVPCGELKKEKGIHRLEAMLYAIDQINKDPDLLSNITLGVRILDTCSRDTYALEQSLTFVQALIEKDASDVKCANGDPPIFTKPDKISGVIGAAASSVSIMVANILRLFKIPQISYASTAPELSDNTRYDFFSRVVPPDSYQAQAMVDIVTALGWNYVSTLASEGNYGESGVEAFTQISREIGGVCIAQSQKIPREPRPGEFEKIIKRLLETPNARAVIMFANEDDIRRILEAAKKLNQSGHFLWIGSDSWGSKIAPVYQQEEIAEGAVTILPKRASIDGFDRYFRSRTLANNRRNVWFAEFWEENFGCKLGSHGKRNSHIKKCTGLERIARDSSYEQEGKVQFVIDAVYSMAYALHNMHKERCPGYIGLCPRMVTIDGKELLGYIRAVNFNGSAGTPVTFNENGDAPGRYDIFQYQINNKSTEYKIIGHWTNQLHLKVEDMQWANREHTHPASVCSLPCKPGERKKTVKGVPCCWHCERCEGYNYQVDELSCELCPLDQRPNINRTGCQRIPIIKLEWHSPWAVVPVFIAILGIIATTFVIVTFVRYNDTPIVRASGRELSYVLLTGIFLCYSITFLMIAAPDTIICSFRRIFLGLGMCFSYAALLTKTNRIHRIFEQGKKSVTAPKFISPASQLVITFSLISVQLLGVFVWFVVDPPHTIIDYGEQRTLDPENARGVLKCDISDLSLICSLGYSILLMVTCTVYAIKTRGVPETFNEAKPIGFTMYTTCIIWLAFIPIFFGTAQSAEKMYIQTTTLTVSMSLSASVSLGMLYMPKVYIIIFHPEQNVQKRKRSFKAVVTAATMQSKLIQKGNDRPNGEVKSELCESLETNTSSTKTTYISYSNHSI

This assay concerns the target Metabotropic glutamate receptor 8 (Rattus norvegicus) (UniProt P70579). The assay is described as follows: rat mGluR8 modulators via GIRK flux, primary screen, cell-based, thallium flux, HTS (AID 488969). As to conditions: HEK293 rat mGluR8, GIRK (G protein-gated inwardly rectifying potassium channel) thallium flux, FluoZin2; at 10 µM; stronger effect = higher value; submaximal glutamate (EC20) added with thallium.
On to `Cn1c(N)c(C(=O)CCl)c(=O)n(C)c1=O`, for which the z-score amounted to 0.0911.

Compound `CCCC1Cc2nc(N3CCCCC3)c(C#N)cc2CO1` (centres undefined) came in with a z-score of 0.443.

For the compound `Cc1ccc(NC(=O)CSc2nc3ccccc3c(=O)n2CCCN2CCCCC2)cc1C`, the z-score is 0.975.

The compound `Cc1cc2nc(CCN(Cc3cccnc3)C(=S)Nc3ccccc3)[nH]c2cc1C` displayed a z-score of 0.259.

On to `O=c1c2cccnc2[nH]c(=S)n1Cc1ccccc1`, for which the z-score was 3 (active).

`Cc1cc(NCCCN(C)C)n2nc(-c3cccs3)cc2n1`: the z-score was -0.0105.

For `CCCCNC(=S)NNC(=O)c1csc2c1CCC(C)C2` (centres undefined), the z-score is 0.319.

`COc1cccc(CNCCSc2nnnn2C)c1OC` gave a z-score of 0.709.

The compound `COc1ccc(OC)c(C(=O)c2ccc(C(=O)Nc3cccc4ccccc34)cc2)c1` yielded a z-score of 0.682.

Compound `O=C(Nc1ccc(F)cc1)c1ccc(-n2ccnc2)nc1` yielded a z-score of -0.238.

On to `CCOC(=O)c1c(NC(=O)CSc2nnc(C)c(=O)[nH]2)sc2c1CCCC2`, for which the z-score is -0.522.

Turning to `Cc1ccc(NC2=NC(=S)N(CC#N)C23CCCCC3)cc1`, the z-score was 3.98 (active).

Compound `O=C(Nc1ccccc1N1CCOCC1)c1ccccc1[N+](=O)[O-]` displayed a z-score of -0.093.

On to `Cc1ccc(C)c(OCC(=O)Nc2nc3ccc([N+](=O)[O-])cc3s2)c1`, for which the z-score is 0.0186.

For the compound `Cc1ccc(-n2c(SCC(=O)N3CC(=O)Nc4ccccc43)nc3ccccc3c2=O)cc1`, the z-score is -0.279.

Turning to `NC(=O)c1ccc(Cc2ncc(C(F)(F)F)cc2Cl)s1`, the z-score is 4.24 (active).

The compound `COc1cc(CNCCO)cc(Br)c1OCc1ccccc1Cl` displayed a z-score of 1.32.

As for `Cc1ccc(C)c(NC(=S)NNC(=O)c2csc3c2CCCC3)c1`, the z-score was 7.26 (active).

Compound `COc1ccc(CN2C(=O)c3ccccc3C(/C=N\OCc3ccc(F)cc3)C2=O)cc1` (centres undefined) registered a z-score of 0.722.

Take `CC(Sc1ccccn1)C(=O)Nc1ccccc1` (centres undefined): the z-score was -0.408.

On to `CCN1CCN(C(=O)c2ccc(Sc3ccccc3Cl)c([N+](=O)[O-])c2)CC1`, for which the z-score is 0.195.

Consider `CCOc1ccccc1NC(=O)Nc1cccc(C(C)=O)c1`, for which the z-score is 3.62 (active).

Compound `CCc1ccc(OCC(=O)NNC(=O)CSc2ncnc3sc(C)c(C)c23)cc1` yielded a z-score of 0.487.

On to `CN(C)/C=N/c1c(C#N)cnn1-c1ncnc2sc(-c3ccccc3)cc12`, for which the z-score is 0.831.

`Cc1cc(C)c(Cn2cnc(-c3ccc([N+](=O)[O-])cc3)c2)c(C)c1` showed a z-score of -0.0263.

On to `O=C(CSc1ccccc1)N(c1ccc(Br)cc1)c1nccs1`, for which the z-score was 9.08 (active).

`CCC1(C)C(Nc2c(C)cccc2C)=NC(=S)N1c1ccc(NC(C)=O)cc1` (centres undefined) gave a z-score of -0.38.

In the case of `Cc1ccc(N=Nc2c(C)[nH]n(C(N)=S)c2=O)cc1C`, the z-score came out at -0.217.

Regarding `CCC(CCC(=O)Nc1ccc(S(N)(=O)=O)cc1)C(=O)O` (centres undefined), the z-score was 0.735.

On to `Cc1ccc(C(=O)N/C(=C\c2ccccc2)C(=O)OCc2ccccc2)cc1`, for which the z-score is -0.52.

In turn, `Cc1ccc(C(=O)NC(C)c2ccc(F)cc2)cc1` (centres undefined) yielded a z-score of -0.249.

In turn, `Cc1ccc(S(=O)(=O)N2CCOCC2)cc1C(=O)OCC(=O)Nc1ccc2c(c1)OCO2` returned a z-score of -0.412.

As for `COc1ccc(C(=O)NNC(=S)NC(=O)c2ccco2)cc1`, the z-score worked out at 2.99.

Turning to `NC(=S)N/N=C/c1ccc(C(F)(F)F)cc1`, the z-score was 0.721.

Compound `O=C(c1ccco1)N1CCN(S(=O)(=O)c2ccc(S(=O)(=O)NC3CC3)cc2)CC1` gave a z-score of -0.31.

`O=C(O)/C(=C\c1ccc(Br)cc1)c1ccc(S(=O)(=O)N2CCCCC2)s1` yielded a z-score of -0.862.

For `O=C(Nc1nc(=O)c2ccccc2s1)c1ccc(F)cc1`, the z-score is 16.3 (active).

On to `COc1ccc(N2CCN(S(=O)(=O)c3cccc(C(F)(F)F)c3)CC2)cc1`, for which the z-score is -0.0298.

In the case of `Cc1ccc(C2C(C=Nc3c(C)n(C)n(-c4ccccc4)c3=O)=C(c3ccccc3)Oc3ccccc32)cc1` (centres undefined), the z-score is -0.137.

Compound `CC(C)N(C(=O)Nc1ccc2nccnc2c1)C(C)C` registered a z-score of -0.935.

The compound `O=C1C2CCCN2C(c2cccc(Br)c2)N1c1ccc(F)cc1` (centres undefined) registered a z-score of -0.401.

`CCC(C)n1ncn(-c2ccc(N3CCN(c4ccc(OC)cc4)CC3)cc2)c1=O` (centres undefined) gave a z-score of -0.724.

`COc1ccc(/C=C2\NC(=S)N(CC3CCCO3)C2=O)c(OC)c1C` (centres undefined): the z-score was 2.32.

Regarding `CCC(=O)Nc1nnc(-c2ccco2)o1`, the z-score was determined as 2.14.

`OC1CCN(c2c3c(nc4cc(-c5ccc(Cl)cc5)nn24)CCC3)CC1` returned a z-score of -0.738.

For the compound `CCCCNC(=O)c1ccc(N2CCC3(CC2)OCCO3)c([N+](=O)[O-])c1`, the z-score came to -0.757.

Compound `Cc1noc(C)c1COc1cccc(C(=O)OCC(=O)NC(=O)c2ccc(OC(F)F)cc2)c1` displayed a z-score of -0.262.

Take `CCOC(=O)c1c(N)sc(C(O)(C(F)(F)F)C(F)(F)F)c1-c1ccc(OC)cc1OC`: the z-score is -1.15.

Consider `COc1ccccc1Nc1ccc(Nc2ccccc2OC)nn1`, for which the z-score was determined as 2.82.

`Cc1cc(Nc2ccccc2)nc(NCc2ccccc2)n1` came in with a z-score of 2.34.

For the compound `Cc1[nH]n(-c2ccc(Cl)cc2)c(=O)c1C=NC12CN3CN(CN(C3)C1)C2`, the z-score was -0.111.

On to `O=C1CC(N2CCC(O)(c3ccc(Cl)cc3)CC2)C(=O)N1` (centres undefined), for which the z-score is 0.198.

On to `S=c1nn[nH]n1C12CC3CC(CC(C3)C1)C2`, for which the z-score turned out to be 2.46.

Compound `c1ccc(-n2nnnc2-n2ccnc2)cc1` registered a z-score of 0.463.

In the case of `COc1ccc(OC)c(NC(=S)NCCC(c2ccccc2)c2ccccc2)c1`, the z-score was -0.202.

`O=C(COC(=O)Cc1c(Cl)cccc1Cl)Nc1ccc(OC(F)(F)F)cc1` showed a z-score of 0.262.

Compound `CC1CCCC(C)N1c1nnc(NC(=O)c2cc(-c3ccc(Br)cc3)on2)s1` (centres undefined) gave a z-score of 2.04.

As for `Cc1cccc(-n2cc(-c3ccc([N+](=O)[O-])cc3)[nH]c2=S)c1`, the z-score was 0.401.

As to `O=C(N/N=C1\CCCc2ccccc21)c1ccc([N+](=O)[O-])cc1`, the z-score was 1.47.

In turn, `Oc1ccc2ccccc2c1/C=N/c1nccs1` showed a z-score of 0.277.

Compound `CC(=O)/C=C/c1ccc2ccccc2n1` showed a z-score of 0.038.

Consider `CC(Oc1ccc2ccccc2c1)C(=O)NNC(=S)NC(=O)c1ccco1` (centres undefined), for which the z-score is 4.46 (active).

The compound `COC(=O)c1cc(=O)nc2sccn12` displayed a z-score of -0.417.

For the compound `CCCCC(=O)Nc1ccc(NC(=O)C2CC2)cn1`, the z-score is 0.324.

With `COc1ccccc1C(=O)Nc1ccc(Oc2ncnc3sc(-c4ccccc4)cc23)cc1`, the z-score was -0.975.

In turn, `COc1cccc(C(=O)OC2CCCN(C)C2)c1` (centres undefined) came in with a z-score of -0.125.

As for `O=C(CN(Cc1ccc2c(c1)OCO2)C(=O)c1cnsn1)NC1CCCC1`, the z-score is -0.186.

As for `O=C1c2ccccc2C(O)N1c1ccc(Cl)cc1` (centres undefined), the z-score is -0.698.

Take `COC(=O)[C@H](CC(C)C)NC(=O)Nc1ccc2c(c1)OCCO2`: the z-score is 3.6 (active).

`CC1(C)NC(=O)N(CCSc2ccc(Cl)cc2)C1=O` had a z-score of -0.257.

`COc1ccc(OC)c(N=c2oc3cc(O)ccc3cc2C(N)=O)c1` displayed a z-score of 1.99.

Regarding `Cc1nn(C)c(C)c1/C=C1/SC(=S)NC1=O`, the z-score is 0.492.

The compound `S=c1[nH]nc(-c2ccc3ccccc3n2)n1-c1ccccc1Cl` had a z-score of 0.0824.

Compound `Cc1ccc(-c2nc3ccccc3o2)cc1NC(=S)NC(=O)/C=C/c1ccco1` registered a z-score of 0.0248.

Take `CCOc1cc(C2NN=C(c3ccccc3)S2)ccc1OCc1ccc(F)cc1` (centres undefined): the z-score was 0.745.

As to `CCc1ccc2c(c1)C(=O)c1ccccc1C2=O`, the z-score is -0.389.

`O=C(Nc1ccc([N+](=O)[O-])cn1)c1cc(-c2cccc(Cl)c2)nc2ccccc12` registered a z-score of -0.658.

`CC1(C)CC2CC(C)(CN2C(=O)NC(=O)c2ccccc2)C1` (centres undefined): the z-score was -0.259.

In the case of `Cc1ccc2c(c1)c1c(n2CC(O)CNC(C)(C)C)CCCC1` (centres undefined), the z-score stood at 2.4.

`COCCNC(=O)CN(C(=O)CCC(=O)Nc1cc(C)on1)c1cccc(C)c1C` came in with a z-score of -0.171.

With `Clc1ccccc1CN(Cc1ccccc1)C(c1cccs1)c1nnnn1C1CCCC1` (centres undefined), the z-score amounted to -0.135.

Compound `CCOc1ccc(C(=O)NC(=S)Nc2ccc(NC(=O)c3ccco3)c(C)c2)cc1[N+](=O)[O-]` registered a z-score of -0.187.

For `Cn1c(C(=O)NCCN2CCCCCC2)cc2c(=O)n(C)c3ccccc3c21`, the z-score amounted to 1.86.

For `O=C(N/N=C/c1c[nH]c2ccccc12)c1cc(-c2cccc3ccccc23)n[nH]1`, the z-score was determined as -0.463.

`CC(=O)c1cccc(S(=O)(=O)NCC2CCCCC2)c1` had a z-score of 0.0227.

`COc1ccc(CCNC(=O)c2cc(-c3ccccc3)on2)cc1OC` had a z-score of 0.914.

Turning to `O=C(C[n+]1cc(-c2ccc(Cl)c(Cl)c2)n2c1CCC2)OCc1ccccc1`, the z-score was found to be 0.0701.

In turn, `O=C(CC1NCCNC1=O)OCc1ccccc1` (centres undefined) returned a z-score of 0.419.

`CCn1c(Cc2ccc(OC)cc2)nnc1SCC(=O)N1CCN(c2ccccc2)CC1` had a z-score of 0.352.

`COc1ccccc1NC(=O)c1ccc(S(=O)(=O)N(C)C)cc1` displayed a z-score of -0.403.

`COc1ccc(OC)c(CCNC(=O)CN2C(=O)CC(C)(C)S(=O)(=O)c3ccccc32)c1` gave a z-score of 0.0628.

As to `CCOC(=O)Cn1c(=O)oc2cc(S(=O)(=O)Nc3c(C)cc(C)cc3C)ccc21`, the z-score was -0.223.

For `Cc1cc(Nc2ccc(Cl)cc2)nc(NCc2ccccc2)n1`, the z-score stood at -0.173.

In the case of `CC(NC(=O)c1ccc(-c2cc(C(F)(F)F)ccc2Cl)o1)c1ccccc1` (centres undefined), the z-score is -0.132.

`COc1ccc(C(=O)NCCC2=CCCCC2)cc1OC` showed a z-score of -0.214.

`Cc1ccc(-n2ncc3c(SCc4cccc(C)c4)ncnc32)cc1` registered a z-score of 2.66.

On to `C/C=C/c1ccc(OCCCNC2CCCC2)c(OC)c1`, for which the z-score is 1.24.

`S=c1[nH]nc(-c2ccccc2)n1/N=C/C=C/c1ccco1` displayed a z-score of 0.28.

As to `CCCCC(=O)Nc1ncc2c(n1)CC(C)(C)CC2=O`, the z-score was 6.64 (active).

`O=[N+]([O-])c1ccc(Cl)c(/C=N/NC(=S)Nc2ccccc2)c1` came in with a z-score of 1.33.

For `CCCOc1ccc(C(C(=O)OCCN(CC)CC)c2ccccc2)cc1` (centres undefined), the z-score stood at 2.43.

As for `O=C(N/N=C/c1ccc[nH]1)c1ccccc1[N+](=O)[O-]`, the z-score is -0.104.

Compound `CCOC(=O)CSC1=C(C#N)C(=O)NC(c2ccc(OC)cc2)S1` (centres undefined) returned a z-score of 0.083.

For the compound `CCSc1nnc(NC(=O)c2ccc3ccccc3n2)s1`, the z-score is 11.8 (active).

The compound `CCCCn1c(SCC(=O)N2CCOCC2)nnc1-c1ccoc1C` showed a z-score of 1.9.

Consider `CN(C)c1ccnc(Oc2ccc(C(C)(C)C)cc2)c1C#N`, for which the z-score was -0.212.

`CC(C)(C)NC(=O)C(c1ccncc1)N(C(=O)Cn1nnc(-c2cccs2)n1)C1CCCCC1` (centres undefined) yielded a z-score of -0.081.

Consider `CCCNC(=O)C1CNc2ccccc2O1` (centres undefined), for which the z-score was -0.2.

As for `C=CCOc1ccc(/C(O)=C2\C(=O)C(=O)N(CCCOC)C2c2ccc(O)c(OC)c2)cc1` (centres undefined), the z-score worked out at -0.44.

Consider `Cn1c(=O)oc2cc(S(=O)(=O)NCCN3CCN(c4ccccc4F)CC3)ccc21`, for which the z-score is -0.14.

`O=C(c1ccco1)N1CCCN(C(=O)c2ccco2)CC1` came in with a z-score of -0.354.

Turning to `CC(C)(C)c1cc[n+](/C(C(=S)NC2CC2)=C(/[O-])c2ccc(Cl)s2)cc1`, the z-score turned out to be -0.275.

Take `COc1ccccc1/C=C/C=N\N1CCN(Cc2ccccc2Cl)CC1`: the z-score was 5.52 (active).

On to `Cc1onc(-c2ccccc2Cl)c1C(=O)N1CCc2ccccc2C1`, for which the z-score is -0.95.
